# Bioassay records as filed in PubChem BioAssay.
# MARV entry inh = inhibitors of Marburg virus binding or cell entry; Potency, µM (doses to about 37.8 µM), for the others: at the top dose activity change, negative = inhibition, most hits filed as inhibitors; Marburg virus pseudotyped entry inhibition, cell reporter; 300,000 compounds, 1.8% hits; calls by dose curve; tested in HEK293 cells; also: potency is read from the fitted curve at half-maximal effect
# FMDV inh = antivirals against foot and mouth disease virus. 410,000 compounds, 1.2% hits. Potency, µM (top dose mostly 57.9 µM), for the others: at the highest dose activity change, negative = inhibition, usual class: inhibitors. FMDV antiviral cell-based qHTS; calls by dose curve; tested in HEK293T cells; also: read-out not given here; potency is read from the fitted curve at half-maximal effect; nearly all actives have a fitted effect of over 45% in size
# LASV entry inh = blocks Lassa virus binding to or entry into cells. 300,000 compounds, 1.2% hits. AID 540256. Lassa virus pseudotype entry inhibition, cell reporter. Potency, µM (titrated, usually from 37.9 µM), for inactives: at the highest dose activity change, negative = inhibition, usual class: inhibitors; calls by dose curve; tested in HEK293 cells; also: potency is read from the fitted curve at half-maximal effect; nearly all actives have a fitted effect of over 50% in size
# VACV Venus inh = vaccinia inhibition (Venus reporter); 330,000 compounds, 0.46% hits; AID 720580; Potency, µM (doses to about 36.5 µM), for inactives: at the top dose activity change, negative = inhibition, hits mostly inhibitors; Vaccinia virus Venus reporter expression, fluorescence; calls by dose curve; tested in A549 cells; also: potency is read from the fitted curve at half-maximal effect; nearly all actives have a fitted effect of over 30% in size
# HCMV inh = human cytomegalovirus inhibition. HFF cells, HCMV-luciferase reporter, 72 h; active compounds read low. AID 1259415. activity change, negative = inhibition, % at 57.5 µM. 410,000 compounds, 4.5% hits; in the data active = activity change below about -60%; inconclusive = no clear call, values can overlap the other calls; inactive = above about -39%
#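 Steps: HFFs plated, 16 h 37C; compounds added; HCMV-luciferase added to MOI 1 PFU/cell; 72 h 37C; OneGlo reagent, 5 min room temperature; luminescence read, normalized to controls.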
# Vaccinia mCherry = vaccinia inhibition (mCherry reporter). AID 720579. Vaccinia virus mCherry reporter infection, fluorescence. 310,000 compounds, 0.63% hits. Potency, µM (doses to about 36.5 µM), for the others: at the top dose activity change, negative = inhibition, hits mostly inhibitors; calls by dose curve; tested in A549 cells; also: potency is read from the fitted curve at half-maximal effect; nearly all actives have a fitted effect of over 35% in size
# The depositor's hits bear a star; i = inactive; u = inconclusive; x = no result shown; ! = a repeat was not active; [ ] = dose if it differs, or a comment. Sampled rows, rich in hits. Any-hit rate of the full collection: about 6.5%. % is scaled to controls: 0 for no effect and ±100 for the full control effect.
SMILES,MARV entry inh,FMDV inh,LASV entry inh,VACV Venus inh,HCMV inh,Vaccinia mCherry
CN(N=Cc1ccc2c(c1)OCO2)C(=O)c1ccccc1N,x,x,x,x,21,x
O=C(Nc1ccc(-c2csc(Nc3cccc(C(F)(F)F)c3)n2)cc1)c1ccccc1,x,u,x,u,-83*,u
COc1cccc(C(=O)Nc2nnc(S(=O)(=O)N3CCCc4ccccc43)s2)c1,x,-12%,-3%[46.1 µM],-19%,4,i
COc1ccccc1N1CCN(CC(O)COc2ccc(S(=O)(=O)N3CCOCC3)cc2)CC1 (centres undefined),u,x,-20%,-18%,-70*,-22%
CC(C)(C)C(=O)Nc1cc2nn(-c3ccccc3)nc2cc1Cl,0.41µM*,50µM*,1.5µM*,-7%,-88*,-10%
CC(=O)OC1CC(OC2C(O)CC(OC3C(O)CC(OC4CCC5(C)C(CCC6C5CCC5(C)C(C7=CC(=O)OC7)C(O)CC65O)C4)OC3C)OC2C)OC(C)C1OC1OC(CO)C(O)C(O)C1O (centres undefined),0.18µM*,u,u,0.28µM*,-101*,0.28µM*
Cc1c(Cl)cccc1NC(=O)Nc1ccc2snnc2c1,u,0%,u,u,-104*,u
COc1ccc(NC(=O)C2CCC(C(C)(C)C)CC2)cc1S(=O)(=O)N1CCCCC1 (centres undefined),11µM*,18µM*,u,u,-86*,-19%
COc1ccc2c(c1)CC(N1CCN(C)CC1)c1cc(OC)ccc1S2 (centres undefined),4µM*,u,u,u,-64*,u
COc1ccc(C2NC(c3ccc4c(c3)OCO4)=CC(c3ccccc3O)N2)cc1OC (centres undefined),x,x,x,11%,x,-8%
CCc1ccc(C(=O)C(C)OC(=O)C2COc3ccccc3O2)cc1 (centres undefined),11%,-7%,11%,-12%,-98*,-15%
O=C1c2ccccc2C(=O)c2c1oc(C(F)(F)F)c2C(=O)c1ccccc1,u,-21%,u,3.2µM*,-98*,4.5µM*
COc1ccc(/C=C/C(=O)c2c(O)n(CCC3=CCCCC3)c(=O)[nH]c2=O)cc1,u,35µM*,u,-6%,-39,-10%
O=c1[nH]c(SCc2nc3c(cnn3-c3ccccc3)c(=O)[nH]2)nc2ccccc12,1µM*,9%,0.71µM*,-2%,-92*,x
Cc1ccc(N2C(=O)CC(Cc3ccc(Cl)cc3)C2=O)cc1 (centres undefined),1%,-19%,6%,-13%,-3,-18%
CC(=O)N(Cc1ccc2c(c1)OCO2)Cc1cc2ccc(C)cc2nc1-c1cccc(C)c1,x,-3%,x,27%,x,-12%
COc1ccc(/C=C(\C)C(=O)NO)cc1,x,x,x,-13%,x,-3%
CC(C)c1c(C(=O)N(C)Cc2cccc3ncccc23)cnn1-c1nccc(-c2ccccc2F)n1,x,13µM*,x,u,x,u
OC[C@@H](O)C(O)[C@H](O)CO,x,0%,x,-12%,x,-17%
C[C@@H]1C=CCC(=O)N2[C@H](CC(=O)N[C@@H]1c1ccccc1)C[C@@H](C)[C@@H]2c1ccccc1,-24%[14.2 µM],x,u,x,x,x
CC1CCN(CCCNC(=O)c2cc3c(Cl)nc4ccccc4c3s2)CC1,x,-23%,x,x,-91*,x
CCOc1ccccc1NC(=O)c1cnn2c(C(F)F)cc(-c3ccccc3)nc12,u,-7%,-1%[46.1 µM],-22%,u,u
COc1ccc(-c2nc(CNS(=O)(=O)c3ccc(F)cc3)cs2)cc1,-20%[46.1 µM],u,u,-18%,-73*,-21%
Cc1ccc([N+](=O)[O-])c(C(=O)Nc2cccnc2Cl)c1,x,-1%,x,-13%,-15,i
COc1cc(Nc2nc(SCC(=O)c3ccc(Br)cc3)nc3ccccc23)cc(OC)c1,x,u,-22%[46.1 µM],u,-62*,u
SMILES,MARV entry inh,FMDV inh,LASV entry inh,VACV Venus inh,HCMV inh,Vaccinia mCherry
COc1ccc(N2Cc3cccc(C(=O)Nc4cccc(F)c4)c3C2=O)cc1,5%[46.1 µM],5%,u,-11%,-3,-21%
COc1ccc2c(c1)C(C)=CC(C)(C)N2S(=O)(=O)c1ccc(Br)cc1,u,-17%,u,-13%,-80*,-5%
CCC1CN(Cc2ccc(COC)o2)Cc2cc(OC)ccc2O1 (centres undefined),x,-7%,x,-3%,x,-6%
COc1cccc(C(C)NC(=O)c2c(F)cccc2Cl)c1 (centres undefined),2%,1%,7%,-2%,21,i
O=S1(=O)N[C@@H](Cc2ccccc2)COc2cc(N3CCCCC3)ccc21,u,x,x,x,-21,x
CCOC(=O)c1cccc(NC(=O)c2ccc3nc(Cc4ccccc4)oc3c2)c1,x,u,-24%[46.1 µM],-21%,-39,-20%
O=C(c1cc2cc3ccc(Cl)cc3nc2o1)N1CCN(c2cccc(Cl)c2)CC1,4%[46.1 µM],17%,5%[46.1 µM],-3%,6,-5%
O=C(Nc1ccc(Cl)c(Cl)c1)Nc1nnc(CSc2ccccc2)s1,10µM*,u,3.5µM*,-24%,-99*,-19%
C[C@H]1CN(S(=O)(=O)C(C)(C)C)[C@@H](CCO)/C1=C\c1ccccc1,x,x,x,x,11,x
COc1ccc(/C=C/C(=O)c2ccc3c4c(cccc24)CC3)cc1,-29%,7%,u,u,7,u
CC[n+]1c(/C=C2/C=C(C)CC(C)(C)C2)sc2ccc(OC)cc21,u,20µM*,u,4%,-87*,x
COc1ccc(C(=O)c2ccc(N3CCN(C(=O)c4ccc(F)cc4)CC3)c(F)c2)cc1Br,7%,u,-14%,-17%,-88*,-8%[1.46 µM]
CC(=O)N(C1CC(C)C(C#N)(C#N)C1(C#N)C#N)N(C)C (centres undefined),u,u,-6%,-12%,101,u
CN(C)c1ccc(CNC(=O)c2cc3cc(S(=O)(=O)N4CCCCC4)ccc3n2C)cc1,x,-16%,10µM*,-14%,-22,-19%
CC(C)CNC(=S)N1CCC(C(=O)c2ccc3c(c2)OCCO3)CC1,x,-13%,x,x,-63*,x
COc1cc(=O)n2c(c1C(=O)NCc1ccco1)CCN(Cc1cccc(C)n1)CC2,x,-3%,x,1%,x,-10%
O=C(c1cc2c(=O)oc3ccccc3c2s1)N1CCN(c2cccc(Cl)c2)CC1,0%[46.1 µM],-7%,-17%[46.1 µM],-6%,-62*,4%
CN(C)S(=O)(=O)c1ccc2nc(NC(=O)c3cccnc3)sc2c1,2%,33%,u,x,73,x
COc1ccc(/C=N/NC(=O)c2[nH]c3ccc(Br)cc3c2-c2ccccc2)cc1,u,-18%,u,u,x,u
Fc1ccc(CN2CCc3nc(N4CCN(c5ccccc5F)CC4)ncc3C2)c(F)c1,x,u,6%[46.1 µM],-27%,-23,-22%
CCC1(c2ccc(Cl)cc2)NC(=O)N(CC(=O)NCc2ccc(F)cc2)C1=O (centres undefined),u,-14%,u,-25%,-17,-25%
CNc1nc2cnc(Nc3ccccn3)cc2n1-c1cc(OC)c(OC)c(OC)c1,x,x,x,x,-4,x
C[C@H](CCC(=O)NCC(=O)O)C1CC[C@H]2C3CC[C@@H]4C[C@H](O)CC[C@]4(C)C3C[C@H](O)[C@]12C (some centres undefined),x,-20%,x,-11%,x,i
COc1cc2c(cc1NC(=O)CN(C)Cc1nc3ccccc3c(=O)[nH]1)oc1ccccc12,23µM*,2%,u,x,-14,x
Cc1c(C(=O)Nc2ccc(F)c(C(F)(F)F)c2)sc2nc(-c3ccccc3)cn12,x,-9%,3%[46.1 µM],u,-98*,-24%
COc1ccc(C2=NS(=O)(=O)N(C)C(C(=O)Nc3ccc(OC)c(OC)c3)=C2)cc1,x,u,x,-9%,u,i
CC(C)N(C(=O)c1cc2c(Cl)nc3ccccc3c2s1)C1CCCCC1,6%[46.1 µM],-4%,10%[46.1 µM],2%,-4,3%
